Compound activity from PubChem.
HIF-2a block: blocks HIF-2a reporter activity; 0.72% of 360,000 active; AID 624352; 786-0 RCC cells HIF-2a reporter, luciferase luminescence, overnight; inhibition, % at 18.8 µM;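 active = inhibition of the luminescence signal of 40% or more relative to plate controls, in a single-dose primary screen at 18.75 µM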
ABHD5-PLIN5 inh: inhibitors of human ABHD5-perilipin-5 interaction. inhibition, % at 4 µM. AID 602281. 0.78% of 360,000 active. Split G. princeps luciferase complementation, luminescence, 4 h;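 active = inhibition above the mean inhibition across every tested compound plus 3 SD, cut at about 22% in these data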;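 also: 0% = DMSO only wells and the 100% control is not disclosed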
Target sequence (Q00G26 whole entry, looked up): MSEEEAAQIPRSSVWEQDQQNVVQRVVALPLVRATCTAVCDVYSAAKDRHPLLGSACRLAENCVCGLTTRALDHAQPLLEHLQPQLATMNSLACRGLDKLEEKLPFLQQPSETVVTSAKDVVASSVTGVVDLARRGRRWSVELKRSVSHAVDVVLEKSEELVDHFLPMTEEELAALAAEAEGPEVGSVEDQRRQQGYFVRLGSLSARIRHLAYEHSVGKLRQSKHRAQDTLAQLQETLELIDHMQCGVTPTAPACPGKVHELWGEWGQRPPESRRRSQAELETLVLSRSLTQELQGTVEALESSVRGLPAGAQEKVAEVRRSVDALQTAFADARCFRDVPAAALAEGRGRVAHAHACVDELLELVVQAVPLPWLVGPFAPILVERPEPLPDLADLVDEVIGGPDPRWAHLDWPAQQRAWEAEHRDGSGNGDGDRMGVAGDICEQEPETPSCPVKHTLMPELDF
Target sequence (Q8WTS1 whole entry, looked up): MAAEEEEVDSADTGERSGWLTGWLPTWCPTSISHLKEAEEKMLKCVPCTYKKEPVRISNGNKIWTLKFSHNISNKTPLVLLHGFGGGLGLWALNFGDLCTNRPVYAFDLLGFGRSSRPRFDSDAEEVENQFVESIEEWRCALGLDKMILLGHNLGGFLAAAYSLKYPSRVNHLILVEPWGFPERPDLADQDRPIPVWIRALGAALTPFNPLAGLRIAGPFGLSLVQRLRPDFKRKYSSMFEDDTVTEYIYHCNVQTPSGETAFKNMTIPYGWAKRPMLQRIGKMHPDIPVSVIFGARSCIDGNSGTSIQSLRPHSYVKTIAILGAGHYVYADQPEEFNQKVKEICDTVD
KKLEB tox: CF airway cell cytotoxicity counter-screen; KKLEB CF airway cells viability, ATPlite luminescence, overnight; hits give low values; cells stimulated with P. aeruginosa culture filtrate; activity change (cytotoxicity), % at 5 µM; 0.36% of 360,000 active;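 active = corrected activity change at or below -50% at 5 µM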
Peg3 promoter: Peg3 promoter activity inhibition; HeLa PEG-Prom luciferase reporter, luminescence, overnight; inhibition, % at 20 µM; 1.7% of 360,000 active; AID 588405;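 active = inhibition of at least 50% at 20 µM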
MITF TRPM1 inh: inhibitors of MITF-driven TRPM1 promoter in melanoma cells | SK-MEL-5 TRPM1 promoter luciferase, 24 h | inhibition, % at 12.5 µM | 0.83% of 330,000 active | AID 488899;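 active = mean inhibition across replicates of 60% or more, whatever share of single replicates reaches that level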
CF NFkB block: inhibitors of cystic fibrosis induced NF-kB; KKLEB NF-kB-GFP reporter, PAF-induced, GFP fluorescence overnight; inhibition, % at 5 µM; AID 588850; 0.86% of 360,000 active;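 active = at least 50% inhibition at 5 µM, scaled per plate between neutral and stimulator controls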;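 also: PAF is a Pseudomonas aeruginosa culture filtrate used as stimulus; plate controls were PAF-stimulated DMSO wells for no effect and unstimulated DMSO wells for full effect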
Numbers without * were called inactive; · = not tested or not shown; ! = not active in a repeat. Shown are actives, neighbours in structure and some others; about 3.1% of the full set was active somewhere.

SMILES	HIF-2a block	ABHD5-PLIN5 inh	KKLEB tox	Peg3 promoter	MITF TRPM1 inh	CF NFkB block
COc1ccc(NC(=O)Nc2cccc3c2O[C@H](CN(C)C(=O)Nc2ccc4c(c2)OCO4)[C@@H](C)CN([C@H](C)CO)C3=O)cc1	-21	-5	-2	15	-19	-19
O=C1c2cc([N+](=O)[O-])ccc2-c2cc(Br)c(N=C(NO)C(F)(F)F)cc21	-31	5	-23	97*	17	29
COc1ccc(N2C(=O)CC(Sc3nc(C)cc(C)c3C#N)C2=O)cc1 (centres undefined)	-127	7	-24	-46	-11	14
CC(C)CCNC(=O)C(c1ccc(O)cc1)N(Cc1cccs1)C(=O)C1COc2ccccc2O1 (centres undefined)	-8	-4	-3	51*	-5	5
Cc1oc(C(C)(C)C)cc1C(=O)Nc1cccc(/C=C\C(=O)O)c1	-18	23*	-1	-32	-17	7
CCCN1C(=O)/C(=C/c2nc3ccccc3c(=O)[nH]2)c2ccccc21	20	1	5	47	-8	-32
NCCOc1ccc(C2CCCCC2)cc1	-79	8	0	-70	-27	-4
Fc1ccccc1CSc1nnc(-c2cnccn2)n1Cc1ccco1	-83	0	-4	-58	-11	6
COc1ccc(NC(=O)CCCOc2ccc(Cl)c(C)c2)cc1S(=O)(=O)N1CCOCC1	-4	1	-4	5	17	-5
COc1cccc(/C=N/Nc2nc(Nc3ccc([N+](=O)[O-])cc3)nc(N3CCCC3)n2)c1O	0	9	-43	62*	11	97*
O=C(CN1C(=O)/C(=C/c2ccccc2)SC1=S)N1CCN(CCc2ccccn2)CC1	30	-8	0	74*	10	8
O=C1C(Nc2ccccc2)=C/C(=N/S(=O)(=O)c2cccs2)c2ccccc21	-5	4	-91*	105*	95*	100*
COc1ccc(N2CCN(CC(=O)Nc3c(C)cccc3C)CC2)cc1	5	-3	2	0	·	-11
Cc1ccccc1-n1sc2cc(F)ccc2c1=O	-30	91*	1	73*	6	6
CCOc1ccc2c(c1)C(=NNC(=O)c1ccncc1)c1cc(OCC)ccc1-2	-126	2	10	55*	0	-39
O=C(c1ccccc1)c1ccc2nc(-c3ccco3)c(-c3ccco3)nc2c1	-148	29*	-2	-140	-65	8
O=C(CSc1n[nH]c(=O)n1C1CC1)Nc1cc(Cl)ccc1Oc1ccccc1	13	2	-10	50*	13	-3
COc1ccc(S(=O)(=O)N2CCCCC2)cc1NC(=O)CSc1nnc(C2CC2)n1C	15	-4	-14	14	·	26
Cc1ccc2nc(-c3ccccc3)c(Cc3cccc(F)c3)n2c1	-130	-5	·	·	·	·
CCOC(=O)c1ccsc1NC(=O)c1ccco1	-9	-4	-4	2	5	-10
O=C(COC(=O)CCc1nc2ccccc2c(=O)[nH]1)Nc1ccc2c(c1)OCO2	7	-2	2	3	7	5
Cc1ccc(-c2nn(C(C)(C)C)c3ncnc(NS(=O)(=O)c4ccc([N+](=O)[O-])cc4)c23)cc1	21	-7	-11	24	6	1
COc1ccc(OCC(O)CNC(=O)c2sccc2Cl)cc1 (centres undefined)	-41	1	3	-11	-11	10
Cn1cc(C(=O)N/N=C/c2ccc(Br)c([N+](=O)[O-])c2)c2ccccc21	34	2	8	52*	·	-2
CCC(C)Sc1nc2c(cnn2-c2ccc(C)c(C)c2)c(=O)[nH]1 (centres undefined)	6	5	-12	10	-2	30
SMILES	HIF-2a block	ABHD5-PLIN5 inh	KKLEB tox	Peg3 promoter	MITF TRPM1 inh	CF NFkB block
CC(=O)n1cc(C(C[N+](=O)[O-])SCCN)c2ccccc21 (centres undefined)	31	-11	0	47	86*	29
O=C1Nc2cc(C(=O)NCCCN3CCCC3)ccc2S/C1=C/c1cccc(Cl)c1	-8	-6	0	99*	·	22
CCN(CC)CCNc1cc(C)c(C#N)c2nc3ccccc3n12	2	0	-4	7	15	-21
Cc1cc(C)n(-c2nc(SCCN(C)C)c3c4c(sc3n2)COC(C)(C)C4)n1	-29	3	-34	54*	0	6
Nc1nc(N)nc(-c2ccc(Oc3ccccc3)cc2)n1	-114	-1	-12	-59	-18	11
Cc1ccnc(NS(=O)(=O)c2cccc([N+](=O)[O-])c2)c1	-1	1	12	11	-2	-20
O=c1[nH]c2ccc(S(=O)(=O)Nc3ccccc3O)cc2[nH]1	9	7	8	6	8	4
COc1cc(Nc2ccccn2)cc(C(=O)Nc2cccc(C(F)(F)F)c2)c1	-90	4	-8	81*!	14	2
O=C(Nc1ccccc1N1CCOCC1)c1ccc([N+](=O)[O-])s1	5	1	8	21	81*	37
Cc1ccc(NC(=O)CCC(=O)N/N=C/c2ccc([N+](=O)[O-])o2)cc1C	-16	1	15	-6	79*	-10
CC(=O)OCC(=O)C1(O)CCC2C3CCC4=CC(=O)C=CC4(C)C3C(O)CC21C (centres undefined)	23	1	31	-7	-6	75*
Cc1ccc2c(c1)N(CC(=O)Nc1ccccc1F)C(=O)CO2	18	-3	-8	0	-21	4
O=C1Nc2cc(C(=O)NCCN3CCCCCC3)ccc2S/C1=C\c1ccccc1	4	13	-4	94*	96*	19
Cc1ccnc2nc(C(=O)OCC(=O)NC3CCCC(C)C3C)nn12 (centres undefined)	9	8	11	-7	0	-16
COc1ccc2oc(C(=O)Nc3ccc(S(=O)(=O)N(C)C4CCN(C)CC4)cc3)c(C)c2c1	-10	12	-7	75*	85*	1
CN(C)CCN(C(=O)CCS(=O)(=O)c1ccccc1)c1nc2cc3c(cc2s1)OCO3	-21	6	-5	-33	-6	16
CC1(C)C=Cc2c(c3c(c4c(=O)c(-c5ccc(O)cc5)coc24)OC(C)(C)CC3)O1	-27	-7	-21	63*	7	35
COc1ccc(CC(=O)OC(C)CN2CCCCC2)cc1 (centres undefined)	3	-4	5	10	6	9
CC(C)C(=O)N[C@H]1CCC2C3CC=C4C[C@@H](O)CC[C@]4(C)C3CC[C@@]21C (some centres undefined)	-11	3	3	-38	-1	8
Cc1ccccc1N=CC1=C(O)c2ccccc2C1=O	-13	-4	-60*	19	46	-43
Cc1nc2c(o1)C(=O)c1ccccc1C2=Nc1ccccc1	8	-8	-84*	104*	94*	89*
